Data: PubChem BioAssay AID485313 (National Center for Advancing Translational Sciences (NCATS), 2010)
Out of some 320,000 compounds screened, about 7,600 (2.4%) were called active. Inconclusive results (about 3%) are left out. Calls come from the whole dose curve; as a rule, active = well fitted activation curve with a large enough effect; inconclusive = small, poorly fitted or top-dose-only effect; inactive = no such curve, though single readings can be large or run the other way. The list comes from a sample in which actives are over-represented; it also holds similar structures and randomly drawn compounds. Entries that show only a call come without a potency.

test: qHTS Assay for NPC1 Promoter Activators; conditions: Huh7 NPC1 promoter luciferase reporter, 24 h; series mostly up to 9.22 µM; note: nearly all actives have a fitted effect of over 60% in size
Excerpt: NIH Chemical Genomics Center [NCGC] NIH Molecular Libraries Probe Production centers Network [MLPCN] MLPCN Grant: MH089375-01A1 Assay Submitter (PI): Yiannis A. Ioannou NCGC Assay Overview: Niemann Pick Type C (NPC) is a rare neurodegenerative lipidosis that is characterized by lipid storage in the endosomal/lysosomal system. Treatment modalities for this devastating disease are currently non-existent due to the severe obstacles associated with accessing the central nervous system with proteins or genes. The majority of mutations causing NPC disease are missense mutations that are distributed throughout the length of the NPC1 protein, with the most prevalent being the I1061T allele. Although NPC1 mutant proteins may be functional, they are typically trapped in the ER due to misfolding. […] We have developed and optimized a cell based luciferase reporter assay in 1536 well format for the identification of up-regulators of the mutant NPC1 promoter.
The NPC1 promoter is cloned in front of the luciferase reporter gene, therefore NPC promoter activation results in luciferase expression. Frozen stock of the NPC1 promoter transfected Huh7 cells were obtained from the laboratory of Dr. Yiannis Ioannou (The Mount Sinai School of Medicine, New York, NY). Cells were propagated and maintained at NCGC in medium containing RPMI-1640 supplemented with 10% FBS, 2mM L-glutamine, and 50ug/ml penicillin/streptomycin. Cells were harvested in and plated for assays in OP-MEM I reduced-serum medium supplemented with 10% FBS. The Amplite luciferase reporter gene assay kit was purchased from ABD Bioquest and prepared/stored according to manufacturers recommendations. qHTS Assay Setup: 1.#Dispensed 5ul of Huh7 cells stably expressing NPC1-luciferase at a density of 1500 cells per well 1536-well plates. 2.#Incubate cells at 37C, 5% CO2, and 95% humidity for 2 hours. 3.#Transferred 23nl per well of compound in DMSO solution. 4.#Incubated at 37C, 5% CO2, and 95% humidity for 24 hours. 5.#Dispensed 3ul per well of Amplite reagent(ABD Bioquest) per well. 6.#Incubate at ambient for 10 minutes. 7.#Read using the luminescence protocol on the ViewLux plate reader (Perkin Elmer).
Potency is the fitted concentration of half-maximal effect.

SMILES	Potency
CCOC(=O)c1ncn2c1[C@@H]1CCCN1C(=O)c1cc(OC)ccc1-2	inactive
CC(=O)Oc1ccccc1C(=O)Nc1ncc([N+](=O)[O-])s1	501 nM (active)
CN(C)c1ccc(NC(=O)CN2C3CCCC2CC(NC(=O)c2ccccc2)C3)cc1 (stereo not given)	inactive
CN(C)C(=O)Oc1ccc(OCc2cccc[n+]2C)cc1	inactive
CC(=O)c1c(O)c(C)c(O)c(Cc2c(O)c3c(c(C(=O)/C=C/c4ccccc4)c2O)OC(C)(C)C=C3)c1O	inactive
CC(=O)NBr	inactive
CN(C)C(=O)Oc1ccc2c(c1)O/C(=C\c1ccccc1)C2=O	1580 nM (active)
CNCC[C@H](Oc1ccc(C(F)(F)F)cc1)c1ccccc1	inactive
CCOC(=O)c1c(-c2ccccc2)oc2ccc(OC(=O)N(C)C)cc12	inactive
CC[C@H]1CN2CCc3cc(OC)c(OC)cc3[C@@H]2C[C@@H]1C[C@H]1NCCc2cc(OC)c(OC)cc21	inactive
